Among the test systems are RPMI-8226 leukemia; OVCAR-8 ovarian; OVCAR-5 ovarian; SK-OV-3 ovarian; IGROV1 ovarian; OVCAR-3 ovarian; HS 578T breast; NCI/ADR-RES ovarian; T-47D breast.
Test in all cases: NCI-60 one-dose screen, 48 h (100 = growth as untreated, 0 = no growth, -100 = all killed)
Common to all, as to details: 10 µM unless noted

This is part of a sample that, as a whole, favours compounds with a hit. Of some 83,000 tested, about 20% had one in any assay.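 Negative percent growth values reflect cell death: -40 means 40% of the cells present at the start died, and -100 means all died.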 Unmarked numbers belong to inactive results. Activity calls are given as the source filed them. The calls were made as follows: active = growth percent below 10; inactive = the rest.

Take `Nc1ccc(-c2nc3cc(Oc4ccc(Oc5ccc6[nH]c(-c7ccc(N)cc7)nc6c5)cc4)ccc3[nH]2)cc1`: the growth is 101% in the test on RPMI-8226 leukemia; 91.3% with OVCAR-8 ovarian; 113% in the test on OVCAR-5 ovarian; 98.7% with SK-OV-3 ovarian; 120% in the test with IGROV1 ovarian; 122% in the test with OVCAR-3 ovarian. Also, the growth in the test on HS 578T breast was 108%; in the test on NCI/ADR-RES ovarian it was 103%; with T-47D breast it was 77.3%.

For the molecule `COc1ccc(/C(C#N)=C/c2nc3c(N4CCOCC4)nc(Cl)nc3n2C)cc1OC`, the growth with RPMI-8226 leukemia was -7.23% (active); in the test on OVCAR-8 ovarian, 14.5%; in the test with OVCAR-5 ovarian it was 33.3%; with IGROV1 ovarian it was 3.01% (active); in the test on OVCAR-3 ovarian, -86.1% (active); in the test with HS 578T breast it was 13.2%. Further, in the test on NCI/ADR-RES ovarian, the growth was 11.7%.

For `COc1ccc(-c2cn3c(C(=O)Nc4ccccc4Cl)c(-c4ccccc4)c4c3n2CCCC4)cc1`, the growth in the test with RPMI-8226 leukemia is 68.5%; with OVCAR-8 ovarian, 83.6%; with OVCAR-5 ovarian it was 79.8%; with SK-OV-3 ovarian, 86.4%; in the test on OVCAR-3 ovarian, 84.1%; in the test with HS 578T breast, 114%. For the same molecule, the figures for the growth with NCI/ADR-RES ovarian and with T-47D breast were 81.7% and 78.9%, respectively.

Consider `COc1ccccc1N1CCN(C(CNS(=O)(=O)c2ccc(Cl)cc2)c2cccnc2)CC1` (configuration not stated), for which the growth in the test with RPMI-8226 leukemia was 27.5%; with OVCAR-8 ovarian, 100%; in the test with OVCAR-5 ovarian, 113%; in the test on SK-OV-3 ovarian it was 108%; in the test with OVCAR-3 ovarian, 75.4%; in the test with HS 578T breast, 88.3%. Also, the growth in the test with NCI/ADR-RES ovarian is 93.9%; in the test on T-47D breast it was 102%.

Regarding `CCOc1cc(Cl)c(C(C)NC(=O)c2cccc(OC)c2)cc1OCC` (configuration not stated), the growth in the test on RPMI-8226 leukemia is -6.93% (active); with OVCAR-8 ovarian, -19.9% (active); with OVCAR-5 ovarian, 30.2%; with SK-OV-3 ovarian it was 35.4%; in the test with IGROV1 ovarian it was 28.2%; in the test on OVCAR-3 ovarian it was -82.5% (active). The growth in the test with HS 578T breast is 18%; in the test on NCI/ADR-RES ovarian, 1.86% (active); in the test on T-47D breast it was 13.5%.

In the case of `NCCNc1nc2ccccc2c2c(=O)c3cc(F)cc(Cl)c3sc12`, the growth was -33.1% (active) in the test on RPMI-8226 leukemia; -49.2% (active) with OVCAR-8 ovarian; -81.6% (active) in the test with OVCAR-5 ovarian; 71.9% in the test with IGROV1 ovarian; -88.6% (active) with OVCAR-3 ovarian; 59.9% with HS 578T breast. The growth is -44.9% (active) in the test with NCI/ADR-RES ovarian and -45.6% (active) in the test on T-47D breast.

With `Cc1ccc(C(=O)c2oc3ccc4c(C)cc(=O)oc4c3c2C)cc1`, the growth is 0.992% (active) in the test on RPMI-8226 leukemia; 8.23% (active) in the test on OVCAR-8 ovarian; 66% in the test on OVCAR-5 ovarian; 46.9% with SK-OV-3 ovarian; 28.7% with OVCAR-3 ovarian; 86.5% with HS 578T breast. Further, the growth in the test on NCI/ADR-RES ovarian was 29.5%; in the test on T-47D breast, 14.8%.

For the molecule `COc1ccc(CCN2C(=O)/C(=C/c3ccc(C4Oc5ccccc5C5CC(c6cccc(OC)c6)=NN54)cc3)SC2=S)cc1` (configuration not stated), the growth is 103% in the test with RPMI-8226 leukemia; 102% in the test on OVCAR-8 ovarian; 99.9% in the test on OVCAR-5 ovarian; 97.7% in the test with SK-OV-3 ovarian; 104% in the test with IGROV1 ovarian; 102% in the test on OVCAR-3 ovarian. Besides, the growth is 101% with HS 578T breast, 104% in the test on NCI/ADR-RES ovarian and 100% in the test on T-47D breast.

With `CCCCCCCCCCCCCCn1cc(C2=C(c3coc4ccc(OC)cc34)C(=O)NC2=O)c2ccccc21`, the growth in the test with RPMI-8226 leukemia is 122%; in the test on OVCAR-8 ovarian it was 91.8%; with OVCAR-5 ovarian, 93.8%; in the test with IGROV1 ovarian, 81.6%; with OVCAR-3 ovarian, 102%; in the test with HS 578T breast, 98.5%. In addition, the results for the growth with NCI/ADR-RES ovarian and with T-47D breast were 98.9% and 96.2%, respectively.

With `FC(F)(F)c1cccc(CNC2CCN(CCc3ccccc3)CC2)c1`, the growth with RPMI-8226 leukemia is -10.3% (active); in the test with OVCAR-8 ovarian, 79.5%; in the test on OVCAR-5 ovarian it was 84.6%; in the test with SK-OV-3 ovarian, 81.2%; in the test on IGROV1 ovarian, 61.9%; with OVCAR-3 ovarian, 64.7%. Further, the growth in the test with HS 578T breast is 88.1%; in the test on NCI/ADR-RES ovarian, 65.2%; in the test on T-47D breast it was 86.7%.

For `Cn1nc(C(C)(C)C)cc1NC(=O)Cc1ccc(/C=C2\C(=O)Nc3ccccc32)cc1`, the growth in the test on RPMI-8226 leukemia was 28.7%; in the test with OVCAR-8 ovarian it was 54.6%; in the test on OVCAR-5 ovarian, 107%; with SK-OV-3 ovarian it was 60.7%; in the test on IGROV1 ovarian, 59%; in the test with OVCAR-3 ovarian it was 64.5%. The growth in the test on HS 578T breast was 74.7%; with NCI/ADR-RES ovarian, 66.9%; in the test with T-47D breast, 14.9%.

`O=C(Nc1ccc(Cl)cc1)N1CCN(c2ccc3nncn3n2)CC1`: the growth was -20.9% (active) in the test with RPMI-8226 leukemia; 30.5% with OVCAR-8 ovarian; 87.2% in the test with OVCAR-5 ovarian; -3.29% (active) with SK-OV-3 ovarian; 72.3% in the test with IGROV1 ovarian; -7.82% (active) with OVCAR-3 ovarian. The growth with HS 578T breast was -40.7% (active); with NCI/ADR-RES ovarian, 63.2%; in the test with T-47D breast, -54.9% (active).

`COC(=O)c1cc2c(n1Cc1ccccc1)-c1oncc1CCC2`: the growth in the test on RPMI-8226 leukemia was 49.8%; in the test on OVCAR-8 ovarian, 76.7%; in the test with OVCAR-5 ovarian, 87.8%; in the test with SK-OV-3 ovarian, 93.7%; with OVCAR-3 ovarian, 65.2%; in the test on HS 578T breast it was 78.2%. In addition, the growth is 40.3% with NCI/ADR-RES ovarian and 74.9% in the test with T-47D breast.

Turning to `COCCN(C(=O)Cc1cccs1)C(C(=O)NCc1ccc(OC)cc1)c1ccc(C(C)C)cc1` (configuration not stated), the growth is 93.2% in the test with RPMI-8226 leukemia; 80.9% in the test with OVCAR-8 ovarian; 106% in the test with OVCAR-5 ovarian; 87.5% with SK-OV-3 ovarian; 51.5% in the test on OVCAR-3 ovarian; 76.2% with HS 578T breast. Also, the growth with NCI/ADR-RES ovarian is 73.8%; in the test on T-47D breast it was 87%.

Source of the values: PubChem BioAssay (NCI).
